The full list was thinned out, with hits kept by preference.
Tg IFNy HTS: blocks Toxoplasma gondii growth in the presence of IFN-gamma; Toxoplasma gondii growth in IFN-gamma-treated host cells; active compounds read low; activity change, negative = inhibition, % (test concentration not listed); actives 3.8% (n = 69,000); AID 1259416; in the data active means activity change below about -70%, passing the limit was not always enough;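 further: host cells are HeLa cells infected with Toxoplasma gondii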
Hits are given with their value; i = inactive.

SMILES	Tg IFNy HTS
CC(C)C(NC(=O)c1cc(-c2ccncc2)c2cnccc2n1)c1cccs1 (stereo unspecified)	-87.3
COc1ccc2c(c1)NC1(CCN(S(=O)(=O)c3c(C)cc(C)cc3C)CC1)c1cccn1-2	i
Cc1cccc(-c2nnc(-c3nc(NCCCN4CCCC4=O)c4ccccc4n3)o2)c1	i
CCc1nc(OCC(=O)NCc2ccc(C)cc2)c2ccccc2n1	i
O=S(=O)(c1cccc(Oc2ccccc2)c1)N1CCn2cncc2C1	i
c1ccc(CNc2nc(N3CCOCC3)nc(N3CCOCC3)n2)cc1	-82.5
CN(Cc1cccc2ncccc12)C(=O)c1cnn(-c2ccc(F)cc2)c1	i
Cc1cncc(C(=O)N2CCC3OCCCC3(COCC3CC3)C2)c1 (stereo unspecified)	i
COc1ccc(OC)c(CNc2nc(-c3nnc(-c4cccc(C)c4)o3)nc3ccccc23)c1	-93.3
CC1=C(C(=O)OCCN(Cc2ccccc2)c2ccccc2)C(c2cccc([N+](=O)[O-])c2)C(P2(=O)OCC(C)(C)CO2)=C(C)N1 (stereo unspecified)	i
Cc1ccc(N2CC3(CCN(C(=O)Cc4ccc(F)cc4)C3)CC2=O)cc1 (stereo unspecified)	-113.1
O=C(C1CCC1)N1CC[C@H]2CN(Cc3ccc(Cl)cc3)S(=O)(=O)[C@@H]2CC1	i
CC(C)(C)c1nnc(NC(=O)C2CC(=O)N(CCc3c[nH]c4ccc(F)cc34)C2)s1 (stereo unspecified)	i
O=C(Cn1ncc2c(N3CCCC3)ncnc21)NCc1ccccc1Cl	i
CO[C@@H]1CCN(C(=O)c2ccoc2)[C@H]2CN(Cc3ccncc3)C[C@@H]12	i
c1ccc(Oc2cccc3cccnc23)nc1	i
COc1ccccc1N1CC(NC(=O)c2ccc(F)c(-n3cccn3)c2)CC1=O (stereo unspecified)	i
Cc1[nH]n2c(=O)cc(CSc3nnnn3-c3ccccc3)nc2c1-c1ccc(F)cc1	-93
CCc1oc(C(=O)N[C@@H]2c3ccccc3C[C@@H]2O)cc1CN1CCCC1	i
CS(=O)(=O)N1[C@@H](C#N)[C@@H](c2ccc(C#Cc3cccc(F)c3)cc2)[C@@H]1CO	i
c1coc(CN2C[C@@H](OCCCn3cccn3)[C@@H]3OCCC[C@@H]32)c1	i
COc1cccc(-c2nccn2CC2COc3ccccc3O2)c1OC (stereo unspecified)	i
O=C(Cn1ncc2c(N3CCCC3)ncnc21)Nc1ccc(Br)cc1	i
CCOc1ccccc1NC(=O)CCN1CCC(C(=O)NC)C1 (stereo unspecified)	i
CC(C)n1cnc2c(NCC3CC3)nc(C3CCN(C(=O)c4ccccc4)CC3)cc21	-81.7
SMILES	Tg IFNy HTS
COc1ccc(-c2nc(NCCN3CCC(C)CC3)c3ccccc3n2)cc1	i
Cc1nc(-c2ccccc2)nc2c1CCN(c1ncc(F)cn1)CC2	i
CC(O)c1cccc(-c2cc(NC3CCNCC3)nc3[nH]ccc23)n1 (stereo unspecified)	-92.6
C[C@@H]1CN([C@H](C)CO)S(=O)(=O)c2ccc(C#CC(C)(C)O)cc2O[C@H]1CN(C)Cc1ccc(F)cc1	-116
Cc1nn(CC(=O)Nc2ccc(N3CCOCC3)cc2)c(C)c1Br	i
CN1CC(=O)N(c2ccsc2)CC12CCN(CC(=O)O)C2 (stereo unspecified)	i
COC(=O)c1ccc(NC(=O)N2CCCCC2CCn2ccnc2)cc1 (stereo unspecified)	i
COc1cccc(NC(=O)C2CN(C(=O)c3cnc(C)nc3C)C2)c1	i
COc1ccc(S(=O)(=O)Nc2ccc3c(c2)C(=O)N([C@@H](C)CO)C[C@@H](C)[C@@H](CN(C)C(=O)Nc2c(C)noc2C)OCCCC[C@H](C)O3)cc1	-78
COc1ccc(Cl)cc1C(=O)NCCc1csc(-c2ccc(F)cc2)n1	-84
CN(C1CCCCC1)C1CCN(S(=O)(=O)c2ccc3[nH]c(=O)ccc3c2)CC1	i
C(=C\c1ccc(C2[C@H]3CNC[C@@H]2N3Cc2nccs2)cc1)/c1ccccc1 (stereo partly specified)	i
Cn1cc(C[C@H]2[C@H](O)CCN2C(=O)c2cccs2)cn1	i
Cc1ccc2c(c1)NC1(CCN(C(=O)Nc3cccc(C(F)(F)F)c3)CC1)c1cccn1-2	i
COC(=O)c1sccc1Oc1ccc(C(F)(F)F)cc1NC(=O)c1ccccc1	i
Cc1ccc2[nH]cc(CCN3CC(C(=O)NC4CCCCCCC4)CC3=O)c2c1 (stereo unspecified)	i
Cc1cccc(COC2CC3CN(Cc4ccc(C)s4)CCN3C2)n1 (stereo unspecified)	i
CCC1CN(Cc2cc3ccccc3nc2OC)CCN1C(C)C (stereo unspecified)	i
COc1cccc(F)c1-c1ccc(C(C)NC(C)=O)cc1 (stereo unspecified)	i
Cc1ccc(CC(=O)Nc2ccc(-c3nc(Cn4nc(C)cc4C)c(C)o3)cc2)cc1	i
O=S(=O)(NCc1ccccc1)Nc1cccnc1Oc1ccccc1F	i
CNC(=O)C1(Cc2ccc(-c3cccnc3)cc2)CCCN(C(=O)COc2ccccc2)C1 (stereo unspecified)	i
NC(=O)C1CSSCCC(=O)NC(CCCCN=C(N)N)C(=O)NCC(=O)NC(CC(=O)O)C(=O)NC(Cc2c[nH]c3ccccc23)C(=O)N2CCCC2C(=O)N1 (stereo unspecified)	i
Cc1nnc(-c2ccc3ccn(CC(=O)Nc4cccc(CN5CCCC5)c4)c3c2)o1	i
CCOc1ccccc1C(=O)Nc1ccc(-c2nc(Cn3nc(C)c(C)c3C)c(C)o2)cc1	i
COc1ccc(OCC(=O)NCCc2sc(-c3cccc(F)c3)nc2C)cc1	i
COc1cccc(CNC(=O)c2nc(Nc3ccccc3)c3ccccc3n2)c1	i
CCOc1ccc(NC(=O)CN2C(=O)CCc3cc(Br)ccc32)cc1	i
